Experiment in all cases: NCI-60 one-dose screen, 48 h (100 = growth as untreated, 0 = no growth, -100 = all killed)
Common to all, as to conditions: 10 µM unless noted

For test [1], the system named is SR leukemia.
Test [2] has as its system RPMI-8226 leukemia.
Test [3] concerns OVCAR-8 ovarian.
Test [4] concerns OVCAR-5 ovarian.
Test [5] relates to OVCAR-4 ovarian.
Test [6] deals with SK-OV-3 ovarian.
Test [7] relates to IGROV1 ovarian.
Test [8] concerns OVCAR-3 ovarian.
Test [9] concerns HS 578T breast.
Test [10] has as its system NCI/ADR-RES ovarian.
The subject of test [11] is T-47D breast.
Test [12] has as its system BT-549 breast.
In test [13] the test system is MDA-MB-435 melanoma.
Test [14] has as its system SW-620 colon.
Test [15] relates to MCF7 breast.
For test [16], the system named is HCT-116 colon.
For test [17], the system named is HCC-2998 colon.
The test system of test [18] is KM12 colon.
Test [19] has as its system MDA-MB-468 breast.

SMILES strings stand for the structures. Compounds without any hit were thinned out: in the full panel of roughly 83,000, 20% have a hit.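 Values shown are percent growth following 48 h exposure of cells in 96-well plates to a single concentration of compound; below 10 was considered active.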 Values without a mark were called inactive. The source made the active and inactive calls.

The source of these data is PubChem BioAssay (NCI).

Turning to `COc1ccc2[nH]c(=O)c(CSc3ccccc3Nc3nccc(-c4ccc(C(F)(F)F)cc4)n3)cc2c1`, the growth was -16.8% (active) in [1]; 4.65% (active) in [2]; 32.4% in test [3]; 75.9% in test [4]; 39.2% in test [5]; 81.7% in test [6]. For the same compound, the growth in [7] is 59.8%; in [8], 22.1%; in [9] it was 42.5%; in test [10], 10.5%; in test [11], 11.3%; in test [12] it was -10.4% (active). The growth in test [13] was 32.3%; in test [14], 17.5%; in test [15] it was -17.5% (active); in [16] it was -8.91% (active); in test [17], 18.8%; in [18], 29.2%. In test [19], the growth is 13.6%.
`CC[C@]12C=CCN3CC[C@@]4(c5ccc(OC)cc5N(C)[C@H]4[C@@](O)(C(=O)OC)[C@@H]1OC(=O)CCC[P+](c1ccc(OC)cc1)(c1ccc(OC)cc1)c1ccc(OC)cc1)[C@@H]32`: the growth is 15% in test [1]; -45.5% (active) in test [2]; -86.2% (active) in test [3]; -96.5% (active) in test [4]; -75.3% (active) in [5]; -85.1% (active) in [6]. Moreover, the growth was -92.1% (active) in test [7]; -73.6% (active) in test [8]; -65.4% (active) in test [9]; 79.9% in test [10]; -61.4% (active) in test [11]; -96.6% (active) in [12]. Besides, the growth is -76.9% (active) in test [13]; -82.4% (active) in test [14]; -83% (active) in [15]; -68.8% (active) in test [16]; -89.7% (active) in test [17]; -65.3% (active) in test [18]. For the same compound, the growth in test [19] was -92.1% (active).
In the case of `COc1cc2cc(C(=O)N3C[C@@H](CCl)c4c3cc(OC(=O)N(CCC(=O)N3CCN(C)CC3)[C@H]3CCSSC3)c3ccccc43)[nH]c2c(OC)c1OC`, the growth in test [1] is -22.9% (active); in test [2], -5.04% (active); in test [3], -49.8% (active); in [4] it was -4.73% (active); in test [5], -11.9% (active); in [6], 10.8%. The growth was -16.7% (active) in test [7]; -55.8% (active) in test [8]; -14.1% (active) in test [9]; -55.3% (active) in [10]; 8.8% (active) in test [11]; -81.1% (active) in test [12]. Moreover, the growth in [13] is -48.5% (active); in [14], -42.4% (active); in test [15], -79.9% (active); in test [16], -41.4% (active); in test [17], -94.3% (active); in [18], -29% (active). The growth in test [19] is -91.5% (active).
Take `COc1ccc(NC(=O)Cn2c(/C=C/c3ccc([N+](=O)[O-])cc3)nc3ccccc3c2=O)cc1`: the growth in test [1] was 88.9%; in [2], 90.6%; in test [3] it was 45.8%; in [4], 76.4%; in test [5], 16.4%; in test [6], 33.6%. Moreover, the growth in test [7] is 59.6%; in [8] it was 60.2%; in [9], 29.9%; in test [10], 39%; in [11] it was 56.1%; in test [12] it was 106%. Further, the growth is 84.2% in [13]; 70.5% in test [14]; 73.9% in test [15]; 35.6% in test [16]; 67.5% in test [17]; 82.7% in test [18]. Moreover, the growth in test [19] is 52%.
In the case of `Cn1cc(-c2cc(N)n3nc(-c4c[nH]c5ccccc45)cc3n2)c2ccccc21`, the growth in test [1] is 12.1%; in test [2], -3.23% (active); in [3], -83% (active); in test [4], -79% (active); in test [5] it was -34.7% (active); in test [6] it was -95.1% (active). In addition, the growth in [7] was -79.8% (active); in test [8], -79.4% (active); in [9], -23.7% (active); in [10], -40.6% (active); in test [11], -56.6% (active); in [12], -92.5% (active). For the same compound, the growth was -80.6% (active) in test [13]; -87.1% (active) in test [14]; -77.3% (active) in test [15]; -88% (active) in test [16]; -77.1% (active) in test [17]; -80% (active) in test [18]. In [19], the growth is -79.8% (active).
As for `CNc1nc2ccccc2n2c(-c3ccc(O)c(O)c3)cnc12`, the growth was 6.32% (active) in test [1]; 9.2% (active) in test [2]; 11.9% in test [3]; 14.9% in test [4]; 34.7% in [5]; 16.5% in test [6]. In addition, the growth in test [7] is 7.31% (active); in [8], -5.33% (active); in test [9], 1.79% (active); in test [10], 6.86% (active); in test [11], 42.2%; in [12], -22.3% (active). Besides, the growth in [13] was -9.22% (active); in test [14] it was 24.6%; in [15], 4.34% (active); in test [16] it was 2.74% (active); in test [17], 19.9%; in [18], -0.402% (active). Besides, the growth in test [19] is 5.66% (active).
As for `COc1ccc(-c2cc(-c3ccccc3)c(C#N)c(=O)[nH]2)cc1S(N)(=O)=O`, the growth in test [1] is 100%; in test [2], 100%; in [3] it was 113%; in test [4], 99.3%; in test [5], 102%; in test [6] it was 99.4%. The growth is 126% in test [7]; 109% in test [8]; 109% in [9]; 105% in [10]; 102% in test [11]; 89.5% in test [12]. The growth in [13] is 102%; in test [14], 102%; in test [15] it was 103%; in test [16], 103%; in test [17], 122%; in test [18] it was 103%. The growth in test [19] was 102%.
On to `COc1cc(/C=N/NC(=O)c2ccc(OCc3nc4ccc(C)cc4[nH]3)cc2)cc(OC)c1OC`, for which the growth in [1] is 0.64% (active); in test [2] it was 7.31% (active); in test [3] it was -30.8% (active); in test [4], 88%; in test [5] it was 71.9%; in test [6] it was 106%. For the same compound, the growth was 50.5% in test [7]; 29.5% in test [8]; 63.1% in [9]; 91.6% in [10]; 35.1% in test [11]; 45.4% in test [12]. Further, the growth was 49.1% in [13]; 40.7% in [14]; 38.2% in test [15]; 21.2% in test [16]; 65.5% in test [17]; 57% in test [18]. Moreover, the growth in [19] is 41.5%.
